Screens deposited in PubChem BioAssay by National Center for Advancing Translational Sciences (NCATS).
Rows were chosen to be rich in hits. Some 22% of all compounds tested hit in one or more screens of this group.
Pf growth 96h – P. falciparum growth inhibition at 96 hours. Potency, µM (highest dose often 28.7 µM), usual class: inhibitors. P. falciparum luciferase reporter growth, 96 h. actives 6.9% (n = 320,000)
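Two parasite generations (96 h, 37 C, 5% CO2) of compound exposure in infected erythrocytes (0.05% parasitemia, 2% hematocrit). Luciferase-reporter P. falciparum; decreased luminescence indicates inhibited growth, aimed at apicoplast-acting delayed death.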
LmPK inhibitor – inhibitors of Leishmania mexicana pyruvate kinase | purified LmPK, Kinase-Glo ATP luminescence, 1 h | Potency, µM (highest dose often 57.5 µM), usual class: inhibitors | actives 0.37% (n = 290,000) | AID 1721 | Q27686
Target sequence (Q27686 whole entry, looked up): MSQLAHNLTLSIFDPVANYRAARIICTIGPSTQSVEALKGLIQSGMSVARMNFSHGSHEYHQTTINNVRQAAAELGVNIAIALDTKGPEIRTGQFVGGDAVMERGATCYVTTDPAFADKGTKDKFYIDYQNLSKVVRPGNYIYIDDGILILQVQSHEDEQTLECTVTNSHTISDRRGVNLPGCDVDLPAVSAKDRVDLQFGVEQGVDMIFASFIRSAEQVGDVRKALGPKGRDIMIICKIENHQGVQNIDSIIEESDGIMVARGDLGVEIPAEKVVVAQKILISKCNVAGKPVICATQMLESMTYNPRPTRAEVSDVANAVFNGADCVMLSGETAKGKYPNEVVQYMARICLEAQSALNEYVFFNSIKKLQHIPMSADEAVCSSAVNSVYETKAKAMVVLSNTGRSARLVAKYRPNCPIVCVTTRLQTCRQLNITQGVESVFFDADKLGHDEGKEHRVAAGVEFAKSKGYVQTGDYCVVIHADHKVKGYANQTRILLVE
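Purified LmPK (0.1 nM) with 0.5 mM PEP and 0.1 mM ADP in imidazole buffer pH 7.2 with MgCl2/KCl, 1 h at room temperature. ATP formed was read by luciferase luminescence and normalized to no-enzyme and uninhibited controls.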
Shiga inhibitor – Shiga toxin inhibition | Vero cells, Shiga toxin protein synthesis inhibition reporter | inhibition, % at 38.7 µM | actives 9.2% (n = 290,000) | AID 2315; in the data active = inhibition mostly above about 28%, no sharp cut-off; inactive = mostly below about 43%
CHX counter – counter-screen for Shiga toxin inhibitors: cycloheximide protein synthesis inhibition; actives 12% (n = 300,000); max response, %; cell reporter, cycloheximide protein synthesis inhibition counterscreen; in the data active = max response mostly above about 13%, no sharp cut-off; inactive = mostly below about 14%; also: read at 38.3 µM for the half of the compounds with a filed dose
Pf growth 48h – P. falciparum growth inhibition at 48 hours (one generation); P. falciparum luciferase growth in erythrocytes, 48 h; Potency, µM (doses to about 28.7 µM), usual class: inhibitors; AID 504832; actives 5.9% (n = 310,000)
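Luciferase-expressing P. falciparum in infected erythrocytes (2% hematocrit, 0.1% parasitemia final) in RPMI 1640/0.5% Albumax were exposed to compound for 48 hours at 37 C, 5% CO2; growth read as luminescence.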
Numbers stand for hits; n = inactive; u = inconclusive; x = no result shown. Unless noted, calls follow the shape of the dose curve; as a rule, active = well fitted inhibition curve with a large enough effect; inconclusive = small, poorly fitted or top-dose-only effect, or another doubt; inactive = no such curve, though single readings can be large or run the other way.

SMILES | Pf growth 96h | LmPK inhibitor | Shiga inhibitor | CHX counter | Pf growth 48h
C[n+]1c2cc(N)ccc2cc2ccc(N)cc21 | 0.034µM | x | x | x | 0.048µM
COC(=O)c1sccc1-c1ccc(C(=O)Nc2ccccc2)o1 | n | n | 75 | 78 | n
S=C1NC(c2ccccc2)=NCN1c1ccccc1 | n | n | n | 30 | x
N=C1C(c2nc3ccccc3[nH]2)=C(O)CN1NC(=O)COc1cccc(F)c1 | n | n | n | n | n
CCOC(=O)c1ccc(NC(=O)COc2ccccc2CNCCO)cc1 | u | n | n | n | u
Oc1ccc(C2=CSC3=NCCN23)cc1O | n | n | n | n | 9.3µM
CCCN(CC1CCCO1)C(=O)CCc1nnc(-c2cc(C)on2)o1 (centres undefined) | n | n | 51 | 16 | n
CCN(CC)S(=O)(=O)c1ccc(N2CCOCC2)c(NC(=O)CCC2CCCCC2)c1 | u | n | n | n | 8.28µM
Cc1cc(C)n(CC(=O)NC2CCCc3c2cnn3-c2ccc(C)c(C)c2)n1 (centres undefined) | u | n | 54 | 38 | n
O=C1CC(N2CCN(Cc3ccc4c(c3)OCO4)CC2)C(=O)N1Cc1ccc(N2CCCC2=O)cc1 (centres undefined) | 9.3µM | n | n | n | u
CCOc1ccc(-c2cccc(NC(=O)c3ccco3)c2)nn1 | 10.4µM | x | x | x | u
Cc1cccc(-n2ncc3c2CCCC3NC(=O)CCCN2CCCCC2=O)c1C (centres undefined) | u | n | n | n | n
CC(C)(CO)NCc1ccccc1OCC(=O)Nc1ccccc1 | x | n | n | 24 | n
CC(c1ccc(F)cc1)n1c(Cn2ncc3ccccc3c2=O)n[nH]c1=S (centres undefined) | u | n | n | n | n
COc1cc2ccccc2cc1C(=O)OCC(=O)N(CC(C)C)c1c(N)n(Cc2ccccc2)c(=O)[nH]c1=O | u | x | x | x | 10µM
COc1cc2ccccc2cc1C(=O)Nc1ccc(C)cn1 | n | n | 102.4 | 48.4 | n
Cc1cc(OCC(=O)Nc2ccc(S(=O)(=O)N3CCN(C)CC3)cc2)cc(C)c1Cl | n | n | n | n | u
O=C(CNC(=O)N1CC(=O)Nc2ccccc21)NCCc1c[nH]c2ccccc12 | n | n | n | n | n
CCc1cc2c(=O)n(-c3ccccc3)cnc2s1 | n | n | 105 | 53 | n
CC1(c2cc(F)ccc2F)NC(=O)N(CC(=O)Nc2cccc(S(=O)(=O)N3CCCC3)c2)C1=O (centres undefined) | u | x | x | x | 11.7µM
COCCn1c(SCC(=O)Nc2ccc(Cl)cn2)nc2ccccc21 | u | n | n | n | x
COc1cc(OC)cc(C(=O)NCCn2ccc3ccccc32)c1 | u | n | n | n | x
O=C(CN1CCN(C(c2ccccc2)c2ccccc2)CC1)NC(=O)NCc1ccco1 | 10.4µM | n | n | n | 9.28µM
COc1ccc(C(=O)C2CCCN(S(=O)(=O)c3ccccc3F)C2)c(C)c1 (centres undefined) | u | n | n | n | n
Cc1cccc(S(=O)(=O)N2CCn3cccc3C2C)c1 (centres undefined) | n | x | x | x | u
SMILES | Pf growth 96h | LmPK inhibitor | Shiga inhibitor | CHX counter | Pf growth 48h
CC12CCCCC1(O)[N+](=O)C1=C(CCCC1)N2[O-] (centres undefined) | 4.1µM | n | n | 15 | n
Cc1ccc(-n2ncc3c2CCCC3NC(=O)c2ccccc2N2CCOCC2)cc1C (centres undefined) | n | n | n | n | u
COc1ccc(N(CC(=O)Nc2cc(C)ccc2C)S(=O)(=O)c2ccccc2[N+](=O)[O-])c(OC)c1 | n | n | n | n | 2.9µM
O=C(NC(=S)Nc1ccc2oc(=O)ccc2c1)c1cc2ccccc2o1 | n | n | n | n | n
CCN1CCc2c(sc(NC(=O)c3ccc(S(=O)(=O)N4CCCC4)cc3)c2C(=O)NC)C1 | 15µM | n | n | n | 10µM
Cc1ccc(C)c(OCCNc2ncccc2[N+](=O)[O-])c1 | n | n | n | n | n
COc1ccc(C2CC(c3cccs3)=NN2C(=O)CSc2nc(=O)n3ccc(C)cc3n2)cc1 (centres undefined) | u | x | x | x | 11.7µM
CC(=O)N1CCN(c2ccc(NCc3ccc(C)s3)cc2)CC1 | u | n | n | n | x
CCn1c(N)[n+](CC(=O)Nc2ccc(SC(F)F)cc2)c2ccccc21 | 2.9µM | n | n | n | 8.3µM
O=C(Nc1nc(-c2ccccn2)cs1)c1ncc(Cl)c(Cl)c1Cl | 13µM | n | n | n | u
O=C(NC(=S)Nc1cccnc1)c1cc2ccccc2o1 | n | n | 57 | 46 | n
CCc1ccc(/C(C)=N\Nc2ccc([N+](=O)[O-])cc2)cc1 | 4.1µM | n | n | 19 | n
COc1ccc(S(=O)(=O)NCc2cc(-c3ccccc3Cl)no2)cc1 | n | n | n | n | 10µM
CCCN(C1CCS(=O)(=O)C1)S(=O)(=O)c1ccc(F)cc1 (centres undefined) | n | x | x | x | n
C[C@]12C=CC(=O)N[C@@H]1CC[C@@H]1C2CC[C@]2(C)C(C(=O)Nc3cc(C(F)(F)F)ccc3C(F)(F)F)CC[C@@H]12 (some centres undefined) | 3.4µM | x | x | x | 4.8µM
COC(=O)C1=C[C@@H](C(=O)OC)C2C3=C(C(=O)[C@]2(C)NC(=O)c2ccccc2)[C@H](C)n2c(=O)n(C)c(=O)n2[C@@H]3C1 (some centres undefined) | x | x | n | n | x
CC(C)CCNC(=S)Nc1ccc(Br)cc1 | n | n | 48 | 30 | u
COC(=O)c1ccc(OC(=O)CN2C(=O)c3ccccc3C2=O)cc1 | u | n | n | n | n
CCc1c(C(=O)NN2C(=O)C3CCCCC3C2=O)csc1C (centres undefined) | n | n | n | n | n
Cc1c(OCC(=O)NCC(O)c2ccccc2)ccc2c3c(c(=O)oc12)CCC3 (centres undefined) | 11.7µM | n | n | n | n
CN1C(=O)N(C)C2(c3ccccc3)Nn3c(s/c(=C/c4ccco4)c3=O)=NC12c1ccccc1 (centres undefined) | n | n | n | n | 11.7µM
CCCN1CCc2c(sc3nc(SC)n(-c4ccccc4)c(=O)c23)C1 | 0.738µM | n | n | n | 0.928µM
COc1ccc(NC2CC(=O)NC2=O)cc1 (centres undefined) | n | n | n | n | n
CC12CCC(C1)C(C)(C)C2=O (centres undefined) | n | x | x | x | n
O=C(c1ccco1)n1nc(-c2cccnc2)nc1NCc1ccco1 | n | n | n | n | n
SMILES | Pf growth 96h | LmPK inhibitor | Shiga inhibitor | CHX counter | Pf growth 48h
O=c1n(-c2ccccc2)c(=O)n2n1CC(O)C2 | n | n | n | n | n
COc1ccc(C(=O)CSc2nncn2C)cc1 | x | n | n | n | n
COC(=O)CCC(=O)Nc1ccc(Br)cc1 | u | n | n | n | n
O=c1nc2ccccc2c2n1CC(CN1CCN(c3ccccc3F)CC1)N2 (centres undefined) | n | n | n | n | n
O=C(Nc1ccc2sccc2c1)c1ccc(Cl)s1 | n | n | 39.2 | 33.4 | n
CCCN1CCc2c(sc3nc(SCC)n(-c4ccc(OC)cc4)c(=O)c23)C1 | 0.586µM | n | n | n | 5.86µM
CCOC(=O)C1=C(C)N(c2ccc(OC)cc2)C(=O)/C1=C\c1ccc(O)c(OCC)c1 | n | 32µM | n | n | u
CNC(=O)COC(=O)c1cc(-c2ccccc2)nn1-c1ccccc1 | n | n | n | n | n
C(#CC12CC3CC(CC(C3)C1)C2)CN1CCOCC1 | u | n | n | n | n
